In PubChem BioAssay:
Activity calls are given as the source filed them.

Assay: resazurin metabolic signal in A549 cells – cell-based, resazurin fluorescence, 24 h, PK04 Diversity Set, profiling panel (AID 1171); note: test concentration not given here
Conditions: A549 viability, higher = more signal, called active from +8 up or from −8 down

Row | SMILES | z-score
1 | COCCOC(=O)N1C(=O)[C@@]2(c3cc(C#CC4(O)CCCCCC4)ccc31)[C@H](C(=O)N1CCN(c3ncccn3)CC1)[C@H]1C(=O)O[C@H](c3ccccc3)[C@H](c3ccccc3)N1[C@@H]2c1ccc(OCCO)cc1 | -0.49 (inactive)
2 | CS(=O)(=O)CCOC(=O)C1=CC(CCCO)=CC(c2cccs2)N(Cc2cccc(OC(F)(F)F)c2)C=C1C(=O)OCCS(C)(=O)=O (stereo not given) | -0.284 (inactive)
3 | N#Cc1ccc(NN2C(C(O)c3cc(C(F)(F)F)cc(C(F)(F)F)c3)C=CC3C(=O)N(c4ccccc4)C(=O)C32)cc1 (stereo not given) | -0.557 (inactive)
4 | COC(=O)C1(C)C=C2C(=C(c3ccccc3)C(=O)C2C)CN1 (stereo not given) | -0.72 (inactive)
5 | COC(=O)CC=C[C@H](C)[C@@H](OCc1ccccc1Br)C(C)C | -0.307 (inactive)
6 | CC(=O)OC[C@H]1O[C@H](CCON=C[C@@H](C)[C@H](OCc2ccccc2)C(C)C)C=C[C@@H]1OC(C)=O | 0.0793 (inactive)
7 | CC(CCN1CCCCc2nc(C)c(C)cc21)=NOC(C)CN1CCCCc2nc(C)c(C)cc21 (stereo not given) | 0.661 (inactive)
8 | CCN1C(=O)[C@H]2[C@H]3[C@H](O)[C@H](O)CC(=NOCc4ccccc4)[C@@H]3CC[C@H]2C1=O | -0.725 (inactive)
9 | CC(=O)OC[C@H]1O[C@H](CCON=C(C)CCN2CCc3nc(-c4ccccc4)c(-c4ccccc4)cc3C2)C=C[C@@H]1OC(C)=O | 0.783 (inactive)
10 | CN(C)CCCNC(=O)[C@@H]1c2ccccc2C(=O)N(Cc2cc(F)cc(C(F)(F)F)c2)[C@H]1c1ccc(CO)cc1 | 0.0923 (inactive)
